# Laboratory results reported in PubChem BioAssay AID1117361 (Southern Research Institute, 2015).
# In all, about 3,600 compounds went through this assay and about 900 (25%) were called active. These entries were drawn from the full list. Results with a measured potency or affinity are listed apart. A number with no mark means an inactive call. How the calls were made is not given here.
# Target: Protein Tat (Human immunodeficiency virus type 1 group M subtype B (isolate HXB2)) (UniProt P04608)
# Assay: HIV-1 Tat–TAR interaction blockers – biochemical, fluorescence polarization, FAM-labeled TAR RNA, counter-screen for Vif-APOBEC3G degradation inhibitor project, dose response (AID 1117361)
# Details: Tat-TAR RNA binding; series mostly up to 100 µM; inhibition: at the top concentration
SMILES,inhibition,outcome
Cc1ccc2nc(SCC(=O)N(CC(C)C)c3c(N)n(CC(C)C)c(=O)[nH]c3=O)[nH]c2c1,16.9%,
COc1ccc(NC(=O)C2CCCN(S(=O)(=O)c3cccnc3)C2)cc1 (stereo not given),,inactive
O=c1[nH]c2ccccc2c(O)c1-[n+]1ccccc1,4.12%,
COC(=O)C(NC(=O)C(NC(=O)c1ccccc1)C(C)C)C(C)C (stereo not given),8.78%,
CCC(C)[C@H](NC(=O)Nc1ccccc1F)C(=O)OC (stereo not given in full),4.12%,
CCOC(=O)c1ccccc1NC(=O)CSc1nccn1C,4.77%,
O=[N+]([O-])c1ccc(N2CCN(c3ccc(Cl)nn3)CC2)c(Cl)c1,2.73%,
CCc1ccc(C(=O)Nc2cccnc2Oc2ccc(Cl)cc2)cc1,,inactive
CC1=CC(C)(C)Nc2ccc(OC(=O)c3cccnc3)cc21,11.5%,
Cc1cc(C)cc(OCC(=O)NNC(=O)CN2C(=O)c3ccccc3C2=O)c1,,inactive
Cc1ccc(C(=O)NNS(=O)(=O)c2ccccc2[N+](=O)[O-])cc1,9.07%,
O=C(Nc1ccccc1[N+](=O)[O-])C1C(c2ccccc2)=C1c1ccccc1,0.68%,
O=C(COc1cccc2cccnc12)N1CCc2ccccc2C1,8.87%,
O=C(NN=C1CCCCCC1)c1cccnc1,,inactive
Cc1cc(C)n(CC(=O)NNC(=O)c2ccc(NC(=O)CC#N)cc2)n1,,inactive
CN(CCOCCOc1ccc2ccccc2c1)Cc1ccccc1,,inactive
Cc1c(C(=O)Nc2ccncc2)oc2c1C(=O)CC(C)(C)C2,9.46%,
CC(C(=O)Nc1ccc(F)c(F)c1F)N1CCCCCC1 (stereo not given),6.82%,
CCOC(=O)/C(C#N)=C/c1c(OCC)n(CC)c2ccccc12,,inactive
COC1=CC(=O)c2c(ccc3ncnc(N)c23)C1=O,,inactive
CCOC(=O)c1cc(-c2ccccc2)n(CC(=O)O)c1C,1.35%,
CC(C)n1c(CCC(=O)O)ccc1-c1ccccc1,18.2%,
Cc1c(CN2CCC(CO)(Cc3cccc(C(F)(F)F)c3)CC2)c2ccccc2n1C,3.3%,
CCOc1ccc(-n2cnnn2)cc1S(=O)(=O)NCCc1ccc(OC)c(OC)c1,,inactive

SMILES,inhibition,outcome
O=C(CSc1nccc(=O)[nH]1)Nc1ccc2c(c1)OCCO2,,inactive
Cc1nc(NC(=O)CN2CCOCC2)sc1-c1ccccc1,0.68%,
C=CCn1c(N2CCCCCC2)nc2c1c(=O)[nH]c(=O)n2C,10.4% [at 50 µM],
Cc1ccc2[nH]c(=O)c(C3C(C#N)=C(N)Oc4c3ccc3cccnc43)cc2c1 (stereo not given),3.01%,
CC(=O)OC(C)C1C2=C(C(=O)CC1(C)O)C(=O)c1c(ccc(-c3ccc4c(c3O)C(=O)C3=C(C4=O)C(C(C)OC(C)=O)C(C)(O)CC3=O)c1O)C2=O (stereo not given),,inactive
CCNC(=O)C1CC(=O)N(Cc2ccc(F)cc2)C(=Nc2ccc(OC)cc2)S1 (stereo not given),,inactive
N#C/C(C(=O)N1CCOCC1)=C1/SC(Cc2ccccc2)C(=O)N1c1ccccc1 (stereo not given),6.08%,
CCc1ccc(N/C(SCc2cccc(F)c2)=C(/C#N)C(=O)NCc2ccco2)cc1,8.19%,
CCN(Cc1ccccc1)Cc1nnnn1Cc1ccccc1,,inactive
Cc1ccc2[nH]c(=O)c(CN(Cc3cccs3)Cc3nnnn3Cc3ccccc3)cc2c1,20.5%,
CCOc1ccc2[nH]c(=O)c(CN(Cc3nnnn3Cc3ccco3)C3CCCCC3)cc2c1,,inactive
Cc1ccc2nsnc2c1S(=O)(=O)N(Cc1ccco1)Cc1cc2cccc(C)c2[nH]c1=O,1.36%,
Cc1ccc(-n2ncc(C#N)c2/N=C/N2CCCCCC2)cc1,4.05%,
O=C1OCCC1Sc1nc2ccccc2n1Cc1ccccc1 (stereo not given),,inactive
Cn1c(=O)oc2cc(S(=O)(=O)Nc3cccc(C(=O)O)c3)ccc21,8.19%,
CCOC(=O)c1ccc(NS(=O)(=O)c2ccc3oc(=O)[nH]c3c2)cc1,,inactive
COC(=O)c1sc(NC(=O)c2ccc(Cn3cc(Cl)cn3)o2)c(C#N)c1C,25%,
CCOc1ccc(/C=C2\SC(=S)N(CCC(=O)O)C2=O)cc1,0.82%,
Cc1ccc(OCCSc2nnc(-c3ccncc3)n2C)cc1,2.73%,
CC(Oc1cccc2cccnc12)C(=O)N/N=C/c1ccc2c(c1)OCO2 (stereo not given),4.12%,
COc1cc(NC(=O)c2noc3c2CCC3)c(OC)cc1Cl,2.34%,
O=C(c1cccs1)N1CCN(C/C=C/c2ccccc2)CC1,2.03%,
c1ccc2c(c1)NCC1CCCN21 (stereo not given),,inactive
COc1ccccc1NC(=O)c1oc2ccc(C)cc2c1C,,inactive

SMILES,inhibition,outcome
Cc1nnc(-c2cnn(-c3ccccc3)c2N)n1Cc1cccc(C(F)(F)F)c1,4.05%,
O=[N+]([O-])c1ccc(Cl)c(S(=O)(=O)Nc2cccc(S(=O)(=O)NC3=NCCC3)c2)c1,,inactive
O=C(NCC1CCCO1)c1cc2ccccc2oc1=O (stereo not given),,inactive
CCOC(=O)N1CCC(NC(=O)c2cc3c(C)nc4ccccc4c3o2)CC1,21.6%,
O=C(Nc1ccccc1C(=O)NCC1CCCO1)c1ccccc1 (stereo not given),,inactive
CCNC(=S)Nc1cccc(S(=O)(=O)NC2=NCCC2)c1,,inactive
CC(C)Oc1ccc(-c2cc(C(=O)NCCN3CCOCC3)c3ccccc3n2)cc1,,inactive
CCOC(=O)N1CCC(NC(=O)c2cc(C(=O)NCc3cccc(Cl)c3)ccc2CO)CC1,1.36%,
Cc1ccc2cccc(S(=O)(=O)N3CCN(c4ccccc4F)CC3)c2n1,,inactive
S=C(N/N=C/c1cccs1)NC1CC2CCC1C2 (stereo not given),,inactive
CC1=C(C(=O)OC(C)C)C(c2ccc(Br)s2)NC(=O)N1C (stereo not given),,inactive
COC(=O)Nc1ccc(C)c2nsnc12,,inactive
COc1ccccc1Cn1c(-c2ccccc2OC)nc2ccccc21,6.14%,
CCOc1ccc2nc(SCC(=O)c3cccs3)sc2c1,,inactive
O=C(Nc1cnn(Cc2ccc(Cl)c(Cl)c2)c1)c1nc2ncccn2n1,,inactive
CCOC(=O)C1CCN(S(=O)(=O)c2cccc(-c3cn4cccnc4n3)c2)CC1,8.11%,
CCN(CC)S(=O)(=O)c1ccc(/C=C/C(=O)Nc2ccc(N3CCOCC3)cc2)cc1,5.77%,
O=C1CC(N2CCOCC2)C(=O)N1c1ccc(Cl)cc1 (stereo not given),,inactive
CC(Sc1nnc(C2CC2)n1C)C(=O)Nc1ccc(N2CCOCC2)cc1 (stereo not given),5.68%,
Cn1c(-c2ccccc2)cnc1SCC(N)=O,2.03%,
COc1nc(N(c2ccccc2)c2ccccc2)nc(-n2ccnc2)n1,25.7%,
C(=N\n1cnnc1)/c1ccc2ncccc2c1,,inactive
